We go through 40 sequences from the OligoGym collection.
Also: reference of the scale not given here.

For the first test, the target named is NTRK3. The test is described as follows: pooled miR-30 sensor sort-seq; sequence = guide strand. Particulars: shRNA.
TAGACATCTCTGGACATGCCGA displayed a sensor-assay potency score (higher = more potent) of -0.718.

TAGAGCTCCATGTCCACGGCGT yielded a sensor-assay potency score (higher = more potent) of 0.00985. Sequence TTGTGGGTCACAGTGATAGGAG returned a sensor-assay potency score (higher = more potent) of -0.852.

Consider TAGAACTTGACAATGTGCTCAT, for which the sensor-assay potency score (higher = more potent) stood at 0.762. Still for that read-out and setting: the result for TTGACAGGTTTATATAACGCAA reads -0.787. Same read-out and setting: the result for TTAATGTGCTGCACATACGTGT reads 0.37; that for TTTGTAGATCTCCTTGATGTTC, -1.01. Same read-out and setting: the result for TAGACAGTGAGGGCAACACTGG reads -1.18; that for TTCATTCCAAATTTGGACCGTC, 0.838.

With TCTCTGTAGTGAACTTCCGGTA, the sensor-assay potency score (higher = more potent) was -0.729.

In the next test the target is NUDT12. The description is as above. The conditions noted are these: shRNA.
Sequence TATATCTGTGTAGTTCAGCTGA came in with a sensor-assay potency score (higher = more potent) of 0.275.

For the sequence TTTCTCTAGAATCTTACTGATT, the sensor-assay potency score (higher = more potent) was -0.991. In turn, TTAACTTGGCAATATCTCCTTC displayed a sensor-assay potency score (higher = more potent) of 0.732. Still for that read-out and setting: the result for TTTAACATTATGAAAACCTGGA reads 0.224; that for TTAATTTCTGTAGACACTGCTA, 0.0613; that for TATATTGACAACTTAAAGGTAA, -0.0673. Same read-out and setting: the value for TTAAATATGTAAATCTGCCTGG was 0.199; that for TAGTAAATTAGCTATATGCTTA was -0.516; that for TTTTGCTTTCTCTAGAATCTTA was 0.0347. In the case of TAATAGTATGCTTTTCTCCTTC, the sensor-assay potency score (higher = more potent) turned out to be 0.381. The same measure, in the same setting: the value for TATTATTACATTCATTTCCAGT was -0.883.

The target of a further test is NUDT17. The test is described as above. The conditions noted are these: shRNA.
As to TTGTCCTCTGCCATGGTTGGGA, the sensor-assay potency score (higher = more potent) was -0.492. On the same count and under the same terms, the value for TAGCAAGACAGTCTTGTCGCTG was -0.0193; that for TCTCTGTCCCATCCTCTGCGGC was -1.35; that for TTCTCGAAGCCCTCCGTCCAGC was -1.17. Still for that read-out and setting: the value for TTCCACTGCAAGGACAGAGGGT was -0.741; that for TTAGCAAGACAGTCTTGTCGCT was 0.135; that for AGCAAGACAGTCTTGTCGCTGG was -0.353.

With ATACAGAACAATGTGATGGTAT, the sensor-assay potency score (higher = more potent) stood at 0.6.

TAAGCTGCACTTTTACACGGTG displayed a sensor-assay potency score (higher = more potent) of -0.247. The same measure, in the same setting: the result for TTGAGGGCAAACTTGGTTCCAG reads -0.0646; that for TGTTCCATTCTTCCTTTGCTGG, -1.04. Same read-out and setting: the value for TTTGGGTTTGGTTGGATCCGGG was -0.403.

In the next test the target is NUDT18. The test is described as above. Particulars: shRNA.
Regarding TCCTCCATCACCTTCCACCAAG, the sensor-assay potency score (higher = more potent) was -1.79.

Take TAGCTCTTGGGGCAGAATGAGA: the sensor-assay potency score (higher = more potent) was -1.69. The same measure, in the same setting: the result for TAGTTCAACCAGGTGCAGGATG reads -0.826; that for TGTCTCGGGCTCACAGTGCAGC, -1.13; that for TTGCAGGTCTTCCTCCATCACC, -1.52. As to ACTAACACCCACACTGTCTGGG, the sensor-assay potency score (higher = more potent) is -0.0585.

Turning to AACTTTTGGGGGTTCATCCTGG, the sensor-assay potency score (higher = more potent) was -0.225.
